Screening results deposited in PubChem BioAssay by National Center for Advancing Translational Sciences (NCATS).
Many of the other results were omitted from the sample, so hits are more common in it than they were.
Pf Dd2 inh: Plasmodium falciparum Dd2 growth inhibition; P. falciparum Dd2 growth, SYBR Green, 72 h; Potency, µM (highest dose often 28.9 µM), actives largely listed as inhibitors; 120,000 tested, 4.3% active; active = well fitted inhibition curve with a large enough effect; also: nearly all actives have a fitted effect of over 65% in size
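Readout: SYBR Green fluorescence, 485 nm excitation, 535 nm emission, after ~16 h lysis at 37C. Before that, Dd2-infected red cells (2.5% hematocrit) grew 72 h with compound, 29 uM top final concentration.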
Each line names hits and unclear results; the compound was inactive in the other large screens.

C[C@H]1[C@@H]2[C@@H](O)C([C@H](C)C(=O)N(C)CCC#N)CC[C@@]2(C)CC[C@@H]1NC(=O)c1ccncc1 (some centres not stated)	none
Cc1ccc(Cn2cc(-c3ccncc3)cc2C(=O)O)cc1	none
CC(=O)N1CCCc2ccc(NS(=O)(=O)c3cccc(Cl)c3)cc21	none
Cc1ccc(Cl)cc1N1CCN(C(=O)CCSCc2ccccc2F)CC1	none
CC(C)(C)OC(=O)N1CCC(c2c(C(=O)N3CCC(c4ccccc4)C3)cnn2-c2cccc(Cl)c2)CC1 (configuration not stated)	Pf Dd2 inh 3.5µM
CC(=O)Nc1ccc(C2(C(=O)N(C)Cc3ccccc3)CCCCC2)cc1	none
CCOCCOC1CCN(C(=O)c2ccc(OC)nc2)CC1	none
O=C(NC1CCCN(c2cc(-c3ccc(Cl)cc3)[nH]n2)C1)c1ccc2c(c1)OCO2 (configuration not stated)	none
O=c1c(S(=O)(=O)c2ccccc2)cn(Cc2ccccc2)c2cc(N3CCOCC3)c(F)cc12	Pf Dd2 inh 8.9µM
COc1cc(CNCCOc2cccnc2)ccc1OCC(O)CN1CCSCC1 (configuration not stated)	none
CCCOc1ccc(C2c3c(-c4ccccc4O)n[nH]c3C(=O)N2CCc2ccccc2)cc1OCC (configuration not stated)	Pf Dd2 inh 4.5µM
COCCN1C(=O)c2ccccc2C(C(=O)Nc2cccc(NC(C)=O)c2)C12CCCCC2 (configuration not stated)	none
O=C(Cc1c(F)cccc1Cl)NC1CCc2n[nH]c(=O)n2CC1 (configuration not stated)	none
Cc1cc(Nc2cccc(C(F)(F)F)c2)nc2ccc(NC(=O)c3cccnc3)cc12	Pf Dd2 inh 3.5µM
Cn1cnnc1CC1CCCN(C(=O)Nc2ccccc2)C1 (configuration not stated)	none
CCCCc1cc(C[C@@H]2C[C@H](NC(C)=O)C2(C)C)no1	none
CCOC(=O)C1CCN(C(=O)C2CCN(C3=NS(=O)(=O)C(c4ccc(C)c(C)c4)=C3C)CC2)CC1	Pf Dd2 inh 3.98µM
COCCN1C(=O)c2ccccc2C(C(=O)Nc2nc3ccccc3[nH]2)C12CCCCC2 (configuration not stated)	Pf Dd2 inh 1.8µM
COc1ccc(CN2CCC(O)(c3csc(CN4CCN(C)CC4)n3)CC2)cc1	none
COCCCNC(=O)c1ccc2c(c1)N(Cc1ccccc1F)C(=O)c1ccccc1S2=O (configuration not stated)	none
Cc1cc(C)c(NC(=O)COc2ccc3c(C)cc(=O)oc3c2)c(C)c1	none
COc1cccc(C(=O)N2CCC(N3C[C@H](O)C[C@H]3C(=O)N3CC=C(c4ccccc4)CC3)CC2)c1	Pf Dd2 inh 0.89µM
COc1ccc(C(=O)N2CCc3onc(-c4ccc(C(F)(F)F)cc4)c3C2)o1	none
COc1cccc(NC(=O)C2CCCN(Cc3cccnc3)CCC(=O)NCC2)c1 (configuration not stated)	none
CC1=C[C@@H](CNCCN2CCOCC2)[C@H](C(C)C)C[C@H]1Cc1nnc(-c2ccccc2)o1	Pf Dd2 inh 3.98µM
Cn1cc(-c2ccccc2)cc1C(=O)N1CCOCC1	none
CC(C)S(=O)(=O)N1CC[C@H]2C(=O)NCCCCCCN(Cc3ccncc3)[C@@H]2C1	none
CCOc1ccc(-n2c(SCC(=O)Nc3ccc4c(c3)OCCO4)nc3c([nH]c4ccccc43)c2=O)cc1	none
Cc1noc([C@@H]2CN(C(=O)CC(C)(C)C)C[C@H]2CO)n1	none
O=C(Cc1c[nH]c2ncc(-c3ccccc3)cc12)NCCc1ccccc1	none
O=S(=O)(Cc1ccccc1)NC[C@H]1Cn2c(-c3ccc(Cl)cc3)cnc2CO1	none
CCOc1ccccc1C(=O)N1CC[C@@H]2CN(S(C)(=O)=O)[C@@H]2C1	none
CCC1=NOC(CNC(=O)c2ccc(OC3CCN(C(=O)COC)CC3)cc2)C1 (configuration not stated)	none
NC(=O)[C@@H]1CCCN1c1ccc(-c2nc(Cc3ccccc3)no2)cn1	none
Cc1nc2ncccn2c1C(=O)N1CCNCC(C(=O)O)C1 (configuration not stated)	none
Cc1cc(N2CCCN(C(=O)Nc3nncs3)CC2)ccn1	none
O=C(NC1CCN(Cc2ccccc2)CC1)c1cc2c(s1)CN(C1CCCC1)C2	Pf Dd2 inh 7.1µM
CCOc1ccc(C(=O)N2CCC3(CC2)NC(=O)N(Cc2ccc(F)cc2)C3=O)cc1	none
CC(C)Oc1cccc2c1c(NC(=O)C1CCOCC1)nn2C	none
CCc1ccc(S(=O)(=O)c2nnn3c2nc(Nc2ccc(F)cc2)c2cc(Cl)ccc23)cc1	Pf Dd2 inh 1.3µM
COc1ccc(CNc2cc3c(cn2)CN(C)CCN3C)cc1OC	none
c1ccc(-c2nnc3ccc(Nc4ccc(N5CCOCC5)cc4)nn23)nc1	none
CCC(Sc1nc2ccccc2c(=O)n1CCc1ccc(OC)c(OC)c1)C(=O)N(CC)CC (configuration not stated)	none
Cc1sc2ccn(C)c(=O)c2c1C(=O)NCc1ccc(F)cc1Cl	none
Cc1onc(-c2cnn(C)c2NCc2ccc(C#N)cc2)c1C(=O)NC1CCOCC1	none
O=C1CCN(S(=O)(=O)c2ccccc2)CCCN(C(=O)Nc2ccc3c(c2)OCCO3)CCN1	none
CCOc1cc(=O)n2c(c1C(=O)NCc1ccc(F)cc1F)CCCC2	none
COc1ccc2nc([C@H]3CCN(Cc4ccc(C(=O)O)cc4)C3)[nH]c2c1	none
Cc1cccc(C(=O)N2C(C(=O)NCc3ccccc3)COC23CCN(C(=O)CC(C)C)CC3)c1 (configuration not stated)	none
Cc1ccc(CN2C(=O)[C@@H]3C[C@@H](O)CN3C3(CN(Cc4ccccc4Cl)C3)C2=O)o1	none
Cc1ccc(S(=O)(=O)c2nc(S(=O)(=O)c3ccc(C)cc3)c(NC(C)C)s2)cc1	none
CCOc1ccc(N2CC(c3nc4ccccc4n3CCCCOc3ccc(OC)cc3)CC2=O)cc1 (configuration not stated)	Pf Dd2 inh 12.6µM
O=C(O)Cn1ccc2cc(OCCc3cccc(-c4ccc(F)cc4)c3)cnc21	none
CCC1c2nccn2CCCN1C(=O)CN1CCCC1=O (configuration not stated)	none
CNC(=O)N1CCC(OC2CCN(Cc3ccccc3)CC2)CC1	none
CCCCc1ccc(NC(=O)Cn2ccn3nc(-c4ccccc4)c(CO)c3c2=O)cc1	none
O=S(=O)(N[C@H]1[C@H](O)[C@H](O)C[C@@H]1c1cncnc1)c1ccc(C(F)(F)F)cc1	none
COc1ccc(NC(=O)CN2C(=O)NC3(CCC(C(C)(C)C)CC3)C2=O)c(OC)c1 (configuration not stated)	none
COC[C@@H]1CN(C(=O)c2ccc(C)[nH]c2=O)C[C@H]1c1ccncc1	none
CC(C)C[C@H](CO)NC(=O)C[C@@H]1c2nc(NC(=O)c3ccco3)sc2C[C@@H]2[C@](C)(CO)[C@H](O)CC[C@]21C	Pf Dd2 inh 8.91µM
Cc1noc(C)c1CC(=O)N[C@@H]1CN(c2ccccn2)C[C@H]1CN(C)C	none
Cc1ccc(C(=O)N2CCC(Oc3ccc(C(=O)N(C)C)cn3)CC2)s1	none
Cc1ccc(Nc2c(-c3ccc(N4CCOCC4)cc3)nc3ccc(Cl)cn23)cc1	none
O=C(CCC[C@@H]1[C@H]2CCCN3CCC[C@@H](CN1C(=O)c1ccccc1)[C@@H]23)N1CCCCC1	none
Cc1ccsc1CN1CCc2nc(N(C)Cc3cccnc3)[nH]c(=O)c2CC1	none
Cn1cnc(C(=O)N2CC(F)(F)C[C@H]2c2nc(C3CC3)no2)c1	none
O=C(CC1N=C2c3ccccc3N=C(SCC(=O)Nc3ccccc3F)N2C1=O)NCc1cccs1 (configuration not stated)	Pf Dd2 inh 3.98µM
CN(Cc1ccc(N(C)C)cc1)Cc1cccn1C	none
CC(C)N[C@@H]1CC[C@@H]1NC(=O)c1ccc(C(F)(F)F)cc1C(F)(F)F	none
CC(C)c1ccc(CC(=O)N2CCCc3ncc(C(=O)Nc4cccnc4)cc32)cc1	Pf Dd2 inh 0.631µM
CC(=O)Nc1ccc2c(c1)nc1n2[C@@H](CNC2CCOCC2)COC1	none
COCC1(c2nc(C3CCOCC3)nn2-c2ccncc2C)CC1	none
O=C(Cn1nc2n(c1=O)CCCC2)NCc1ccc(F)cc1	none
